Laboratory results reported in PubChem BioAssay (NCATS).
Results filed as inconclusive are left out. Calls of active or inactive are those of the source. Unless noted, calls come from the whole dose curve; as a rule, active = well fitted curve in the direction sought with a large enough effect; inconclusive = small, poorly fitted or top-dose-only effect, or another doubt; inactive = no such curve, though single readings can be large; an effect the other way counts as inactive or inconclusive.

Experiments:
[1] = molecular target: Lysosomal acid glucosylceramidase (Homo sapiens) (UniProt P04062); experiment: Glucocerebrosidase-p2 (AID 348; in the data active = potency below about 10 µM; note: potency is the fitted concentration of half-maximal effect); conditions: purified GBA, blue fluorogenic substrate, 40 min
Sequence of Lysosomal acid glucosylceramidase (Homo sapiens) (P04062 whole entry, looked up): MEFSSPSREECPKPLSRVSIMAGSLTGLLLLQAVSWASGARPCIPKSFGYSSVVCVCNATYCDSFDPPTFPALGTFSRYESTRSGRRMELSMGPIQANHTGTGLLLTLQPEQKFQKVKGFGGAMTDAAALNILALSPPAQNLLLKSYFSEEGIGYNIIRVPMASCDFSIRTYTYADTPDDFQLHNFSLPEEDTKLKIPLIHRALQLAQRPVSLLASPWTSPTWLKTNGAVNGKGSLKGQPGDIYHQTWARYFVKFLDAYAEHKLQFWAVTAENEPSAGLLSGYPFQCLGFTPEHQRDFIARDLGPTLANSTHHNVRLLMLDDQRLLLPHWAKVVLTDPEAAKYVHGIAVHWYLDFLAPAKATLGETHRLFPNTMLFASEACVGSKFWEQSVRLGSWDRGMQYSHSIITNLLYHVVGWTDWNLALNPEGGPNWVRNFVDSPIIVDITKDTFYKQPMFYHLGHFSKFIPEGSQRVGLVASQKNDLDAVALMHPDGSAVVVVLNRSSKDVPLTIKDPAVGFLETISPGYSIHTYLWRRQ
Method in brief: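 Normal human glucocerebrosidase (0.2 nM) with blue fluorogenic substrate (80 uM final) in citrate/phosphate pH 5.9 with 10mM sodium taurocholate, 0.01% tween-20; 40 min RT, NaOH/glycine stop; fluorescence Ex 365/Em 440; AC50 from a titration from 0.6 nM upwards.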

[2] = AP1 Signaling Pathway (AID 357; active = well fitted curve in either direction with a large enough effect, not every such curve was filed as active;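 note: ME-180 reporter cells stimulated with EGF at its EC50 level; % is set by controls: 0 for no effect and ±100 for the full control effect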); conditions: ME-180 AP-1-bla reporter, EGF-induced, beta-lactamase ratio, 5 h; at 7.69 µM (top of the series) unless noted
Method in brief: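 AP-1-bla ME-180 cells, Opti-MEM + 0.5% dialyzed FBS, plated overnight 37 °C. Cpd titration + EC50 EGF, 5 h 37 °C. CCF4 2.5 h RT; ex 405, em 460/530 ratio → %activity, AC50.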

[3] = molecular target: Cytochrome P450 1A2 (Homo sapiens) (UniProt P05177); experiment: p450-cyp1a2 (AID 410; calls by dose curve;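 note: -100% = full effect of reference inhibitor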)
Sequence of Cytochrome P450 1A2 (Homo sapiens) (P05177 whole entry, looked up): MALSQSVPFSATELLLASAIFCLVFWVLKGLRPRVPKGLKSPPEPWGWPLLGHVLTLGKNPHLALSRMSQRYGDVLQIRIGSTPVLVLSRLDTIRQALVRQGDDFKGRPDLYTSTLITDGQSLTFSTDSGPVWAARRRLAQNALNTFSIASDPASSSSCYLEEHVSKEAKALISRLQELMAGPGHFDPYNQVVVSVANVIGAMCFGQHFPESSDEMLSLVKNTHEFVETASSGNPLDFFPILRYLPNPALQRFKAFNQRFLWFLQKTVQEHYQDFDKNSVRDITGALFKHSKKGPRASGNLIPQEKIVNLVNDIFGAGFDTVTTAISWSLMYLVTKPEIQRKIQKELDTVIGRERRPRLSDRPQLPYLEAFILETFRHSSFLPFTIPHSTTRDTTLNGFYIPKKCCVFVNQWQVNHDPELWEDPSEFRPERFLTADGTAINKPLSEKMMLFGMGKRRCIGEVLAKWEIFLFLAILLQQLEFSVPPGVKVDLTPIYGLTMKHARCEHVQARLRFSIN
Method in brief: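 O-Demethylation of luciferin 6' methyl ether by human CYP1A2 is monitored as luciferase luminescence. Substrate sits at Km (100uM); enzyme is 20nM. Values are scaled to 57 uM furafylline as maximal inhibition.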

[4] = NFAT Signaling Pathway (AID 444; active = well fitted curve in either direction with a large enough effect, not every such curve was filed as active;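 note: carbachol stimulus at about its EC50 of 1 µM final; % is set by controls: 0 for no effect and ±100 for the full control effect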); conditions: Jurkat NFAT-bla M1, carbachol, beta-lactamase ratio, 5 h; at 7.69 µM (top of the series) unless noted
Method in brief: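 Read-out: CCF4 FRET ratio (460 nm/530 nm) after 1 h RT dye loading, used for %activity and AC50 from titration series. Cells: Jurkat NFAT-β-lactamase/M1 line, treated with compound plus 1 uM carbachol for 5 h, 37 °C.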

[5] = Stat Signaling Pathway (AID 446; active = well fitted curve in either direction with a large enough effect, not every such curve was filed as active;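 note: ME-180 cervical cancer cells given 40 pM IL-6 alongside compound; SIE-controlled beta-lactamase reporter measured as 460/530 nm FRET emission ratio; % is set by controls: 0 for no effect and ±100 for the full control effect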); conditions: ME-180 (cervical carcinoma) SIE beta-lactamase reporter, IL-6 stimulated, 5 h; at 7.69 µM (top of the series) unless noted
Method in brief: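 FRET read-out (405 nm excitation, 460/530 nm emission) of a beta-lactamase reporter under a STAT-inducible element in ME-180 cervical carcinoma cells. Cells with compound receive 40 pM IL-6 for 5 h. Values are normalised to AC90 stimulation and AC90 JAK-inhibitor controls.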

[6] = molecular target: Glucocorticoid receptor (Homo sapiens) (UniProt P04150); experiment: GR-GFP Redistribution (AID 450;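 active = compounds whose dose series gives a full or clear partial fitted curve of increased nuclear translocation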; note: potency is the fitted concentration of half-maximal effect); conditions: U2OS GR-GFP nuclear translocation, laser cytometry, 2 h
Sequence of Glucocorticoid receptor (Homo sapiens) (P04150 whole entry, looked up, the tested form may be a part): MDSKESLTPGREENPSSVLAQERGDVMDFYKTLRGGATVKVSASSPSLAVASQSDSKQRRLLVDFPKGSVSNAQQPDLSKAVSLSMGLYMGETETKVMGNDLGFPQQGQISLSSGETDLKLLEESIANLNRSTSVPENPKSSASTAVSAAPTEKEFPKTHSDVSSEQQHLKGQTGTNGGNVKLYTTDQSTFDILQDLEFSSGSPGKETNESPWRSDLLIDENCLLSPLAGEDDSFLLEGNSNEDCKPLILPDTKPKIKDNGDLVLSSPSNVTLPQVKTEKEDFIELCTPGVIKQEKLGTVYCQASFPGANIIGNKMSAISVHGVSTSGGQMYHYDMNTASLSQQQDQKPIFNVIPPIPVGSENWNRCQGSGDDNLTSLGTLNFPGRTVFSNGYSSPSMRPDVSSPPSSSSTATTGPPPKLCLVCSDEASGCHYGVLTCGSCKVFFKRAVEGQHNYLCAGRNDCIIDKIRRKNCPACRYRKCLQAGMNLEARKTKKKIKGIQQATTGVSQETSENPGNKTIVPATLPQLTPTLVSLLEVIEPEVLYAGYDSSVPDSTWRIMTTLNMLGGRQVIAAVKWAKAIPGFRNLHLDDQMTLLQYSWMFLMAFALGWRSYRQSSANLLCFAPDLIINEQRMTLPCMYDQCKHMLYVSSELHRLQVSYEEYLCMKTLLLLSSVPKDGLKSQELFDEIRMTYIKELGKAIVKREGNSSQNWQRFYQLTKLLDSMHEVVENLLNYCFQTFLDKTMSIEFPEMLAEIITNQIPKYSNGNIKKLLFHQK

[7] = molecular target: Glucocorticoid receptor (Homo sapiens) (UniProt P04150); experiment: GR-EFC Redistribution (AID 451; calls by dose curve; note: potency is the fitted concentration of half-maximal effect); conditions: CHO-K1 GR-EFC translocation, beta-gal luminescence, 2 h
Method in brief: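 Translocation of GR-ED fusion to nuclear EA restores b-gal, read by luminescence after 1 h room-temperature detection. Engineered CHO-K1 biosensor cells, 1,000/well, exposed 2 h at 37 C to titrations up to 46 uM final.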

[8] = molecular target: Mitogen-activated protein kinase 10 (Mus musculus) (UniProt Q61831); experiment: JNK3 AlphaScreen Assay (AID 530; active = well fitted curve in either direction with a large enough effect, not every such curve was filed as active;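 note: kinase came from lysate of stimulated human HepG2 cells; signal reports phosphorylation of biotinylated GST-cJun 1-79 at Ser73 with 10 µM ATP; % is set by controls: 0 for no effect and ±100 for the full control effect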)
Method in brief: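 qHTS titrations with 15 min compound pre-incubation before adding ATP (10 uM final). Read-out: AlphaScreen of Ser73-phosphorylated biotin-GST-cJun using HepG2 lysate JNK3 activated by IL-1β and TNFα.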

[9] = molecular target: 3',5'-cyclic-AMP phosphodiesterase 4B (Homo sapiens) (UniProt Q07343); experiment: qHTS Assay for Inhibitors of PDE-IV (AID 607; active = well fitted activation curve with a large enough effect in the main read-out, with a control signal flat, not every such curve was filed as active; note: % of control where 0% means no effect)
Sequence of 3',5'-cyclic-AMP phosphodiesterase 4B (Homo sapiens) (Q07343 whole entry, looked up): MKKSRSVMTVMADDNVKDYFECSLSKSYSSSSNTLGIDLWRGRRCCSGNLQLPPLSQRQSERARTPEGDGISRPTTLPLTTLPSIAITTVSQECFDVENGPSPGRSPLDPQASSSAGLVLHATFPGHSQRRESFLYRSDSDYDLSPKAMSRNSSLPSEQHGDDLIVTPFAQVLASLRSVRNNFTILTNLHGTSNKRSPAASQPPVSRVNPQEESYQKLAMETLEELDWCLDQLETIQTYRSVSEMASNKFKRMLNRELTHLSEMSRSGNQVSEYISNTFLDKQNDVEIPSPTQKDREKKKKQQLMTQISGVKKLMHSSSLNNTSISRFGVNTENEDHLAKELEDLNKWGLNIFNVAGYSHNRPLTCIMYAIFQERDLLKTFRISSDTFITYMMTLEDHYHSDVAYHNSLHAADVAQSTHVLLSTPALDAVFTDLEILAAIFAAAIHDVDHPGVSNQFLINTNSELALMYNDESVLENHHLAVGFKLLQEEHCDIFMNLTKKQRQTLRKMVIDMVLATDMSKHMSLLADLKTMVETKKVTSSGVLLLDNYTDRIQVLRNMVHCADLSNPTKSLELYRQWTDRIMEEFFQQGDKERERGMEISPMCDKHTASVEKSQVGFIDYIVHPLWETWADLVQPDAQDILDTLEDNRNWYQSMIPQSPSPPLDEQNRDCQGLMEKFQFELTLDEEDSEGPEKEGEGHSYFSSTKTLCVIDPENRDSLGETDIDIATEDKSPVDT
Method in brief: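 Cell-based read-out of cAMP via a modified cyclic nucleotide-gated channel and membrane potential dye (535/590 nm) in HEK293 cells expressing PDE4 endogenously. Compounds tested up to 22.9 uM final; 100 uM RO 20-1724 reference.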

[10] = molecular target: ATP-dependent 6-phosphofructokinase (Trypanosoma brucei brucei) (UniProt O15648); experiment: qHTS Assay to Find Inhibitors of T. brucei phosphofructokinase: hit validation (AID 492961)
Sequence of ATP-dependent 6-phosphofructokinase (Trypanosoma brucei brucei) (O15648 whole entry, looked up): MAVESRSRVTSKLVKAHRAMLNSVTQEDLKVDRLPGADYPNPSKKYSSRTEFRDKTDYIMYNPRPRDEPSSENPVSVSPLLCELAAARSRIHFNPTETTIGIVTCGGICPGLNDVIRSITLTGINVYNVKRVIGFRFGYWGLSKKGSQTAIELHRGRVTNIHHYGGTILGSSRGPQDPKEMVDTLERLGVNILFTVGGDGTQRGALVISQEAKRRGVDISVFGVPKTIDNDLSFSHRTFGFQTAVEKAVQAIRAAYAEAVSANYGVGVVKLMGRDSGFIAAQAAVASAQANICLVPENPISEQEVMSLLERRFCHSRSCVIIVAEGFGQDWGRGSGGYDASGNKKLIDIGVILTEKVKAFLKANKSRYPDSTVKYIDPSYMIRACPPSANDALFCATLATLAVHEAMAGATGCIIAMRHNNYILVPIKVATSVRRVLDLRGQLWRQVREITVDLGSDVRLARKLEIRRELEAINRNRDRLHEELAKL
Method in brief: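 In this biochemical qHTS validation, titrated compounds were tested against 1.25 nM PFK with 0.1 mM ATP and 0.5 mM F6P. Percent activity came from controls lacking or containing enzyme.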

[11] = molecular target: Ubiquitin carboxyl-terminal hydrolase 1 (Homo sapiens) (UniProt O94782); experiment: Inhibitors of USP1/UAF1: Pilot qHTS (AID 504865);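 note: rhodamine fluorescence freed from ubiquitin-rhodamine substrate followed over time; top concentration of the series differs between compounds; % is set by controls: 0 for no effect and ±100 for the full control effect; nearly all actives have a fitted effect of over 35% in size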
Sequence of Ubiquitin carboxyl-terminal hydrolase 1 (Homo sapiens) (O94782 whole entry, looked up): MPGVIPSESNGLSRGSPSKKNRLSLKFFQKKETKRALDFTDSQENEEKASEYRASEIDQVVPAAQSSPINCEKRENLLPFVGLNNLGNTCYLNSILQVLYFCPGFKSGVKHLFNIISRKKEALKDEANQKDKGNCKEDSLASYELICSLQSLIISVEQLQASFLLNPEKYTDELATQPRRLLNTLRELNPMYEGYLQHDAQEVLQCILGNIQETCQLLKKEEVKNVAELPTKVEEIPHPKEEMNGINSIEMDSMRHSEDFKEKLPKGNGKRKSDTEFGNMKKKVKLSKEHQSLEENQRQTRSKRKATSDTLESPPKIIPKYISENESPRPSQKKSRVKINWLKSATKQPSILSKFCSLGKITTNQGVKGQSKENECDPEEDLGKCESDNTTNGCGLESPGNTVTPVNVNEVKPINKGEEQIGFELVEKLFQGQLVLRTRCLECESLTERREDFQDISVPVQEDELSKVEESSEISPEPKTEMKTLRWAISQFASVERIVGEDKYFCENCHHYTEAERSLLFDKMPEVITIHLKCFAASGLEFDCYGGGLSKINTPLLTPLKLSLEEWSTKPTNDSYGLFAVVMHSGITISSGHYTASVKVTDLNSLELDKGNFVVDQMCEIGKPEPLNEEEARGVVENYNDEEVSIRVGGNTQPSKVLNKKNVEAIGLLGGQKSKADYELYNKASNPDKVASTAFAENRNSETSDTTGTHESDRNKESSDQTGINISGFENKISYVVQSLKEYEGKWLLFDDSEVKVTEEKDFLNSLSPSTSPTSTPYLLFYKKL
Method in brief: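 Deubiquitinase activity followed as kinetic rhodamine fluorescence release from 150 nM Ub-Rho. 1 nM USP1/UAF1 with compound, after 15 min room-temperature preincubation, in HEPES pH 7.8 buffer containing TCEP, EDTA, BSA and Tween-20.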

[12] = molecular target: Luciferin 4-monooxygenase (Photinus pyralis) (UniProt P08659); experiment: Biochemical firefly luciferase enzyme assay for NPC (AID 624030);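 note: purified P. pyralis luciferase at 10 nM with luciferin and ATP substrate; 0% = DMSO and -100% = full luciferase inhibition by PTC124 control; nearly all actives have a fitted effect of over 70% in size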
Sequence of Luciferin 4-monooxygenase (Photinus pyralis) (P08659 whole entry, looked up): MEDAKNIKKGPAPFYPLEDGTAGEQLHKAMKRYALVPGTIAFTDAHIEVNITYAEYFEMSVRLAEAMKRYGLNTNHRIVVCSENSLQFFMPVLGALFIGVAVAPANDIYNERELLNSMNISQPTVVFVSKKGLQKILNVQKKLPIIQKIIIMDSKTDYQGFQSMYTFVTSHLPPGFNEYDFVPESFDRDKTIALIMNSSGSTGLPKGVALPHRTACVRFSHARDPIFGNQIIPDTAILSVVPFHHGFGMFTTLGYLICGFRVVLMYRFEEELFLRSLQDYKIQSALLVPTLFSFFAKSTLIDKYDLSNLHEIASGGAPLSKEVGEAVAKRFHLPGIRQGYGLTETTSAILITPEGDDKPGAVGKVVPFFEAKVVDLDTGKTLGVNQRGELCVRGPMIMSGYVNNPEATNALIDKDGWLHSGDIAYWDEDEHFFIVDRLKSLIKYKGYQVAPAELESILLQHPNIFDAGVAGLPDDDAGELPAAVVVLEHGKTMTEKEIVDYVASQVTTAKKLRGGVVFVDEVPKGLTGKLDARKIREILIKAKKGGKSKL
Method in brief: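 Direct inhibition of firefly luciferase enzyme (10 nM final, 50 mM Tris Acetate) assessed by luminescence within 5 minutes. Percent activity scaled between DMSO and PTC124 positive control, with concentration-effect curves classified by fit quality and response.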

[13] = S16 Schwann cell viability assay (CellTiter-Glo assay) (AID 624031);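 note: native untransfected S16 rat Schwann cells; plate controls were DMSO-treated cells for no effect and cell-free wells for full effect; nearly all actives have a fitted effect of over 70% in size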
Method in brief: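 Counter-screen for cytotoxicity: parental S16 rat Schwann cells lacking the PMP22 reporters, treated 24 h with compound, viability from cellular ATP by CellTiter-Glo luminescence, normalized to DMSO (0%) and no-cell wells.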

[14] = S16 Schwann cell PMP22 intronic element beta-lactamase assay (AID 624044; calls by dose curve;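 note: 0% = DMSO and -100% = potassium clavulanate positive control; nearly all actives have a fitted effect of over 15% in size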)
Method in brief: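 Beta-lactamase reporter under a PMP22 intronic regulatory element in stable S16 rat Schwann cells; 24 h compound exposure. 460 nm blue signal normalized between DMSO (0%) and potassium clavulanate, with 535 nm FRET tracking viability; curves classed by r2 and response.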

[15] = qHTS profiling for inhibitors of Plasmodium falciparum proliferation (AID 504749);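 note: 0% = DMSO vehicle and full inhibition = artemisinin control; nearly all actives have a fitted effect of over 60% in size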; conditions: P. falciparum in erythrocytes, SYBR Green DNA, 72 h, at 28.7 µM (top of the series)
Method in brief: (§1)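 SYBR Green fluorescence of parasite DNA, read after lysis and overnight dark incubation, measured growth over 72 h in erythrocyte culture at 0.3% parasitemia and 2.5% hematocrit. Data normalised to DMSO and 0.29 uM artemisinin, with plate-drift correction.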

[16] = tested on: 3D7; experiment: as above; conditions: P. falciparum in erythrocytes, SYBR Green DNA, 72 h; series mostly up to 28.7 µM
Method in brief: as §1

[17] = tested on: 7G8; experiment: as above; conditions: P. falciparum in erythrocytes, SYBR Green DNA, 72 h; series mostly up to 28.7 µM
Method in brief: as §1

[18] = tested on: AA1029; experiment: as above; conditions: P. falciparum in erythrocytes, SYBR Green DNA, 72 h; series mostly up to 28.7 µM
Method in brief: as §1

[19] = tested on: AS120; experiment: as above; conditions: P. falciparum in erythrocytes, SYBR Green DNA, 72 h; series mostly up to 28.7 µM
Method in brief: as §1

[20] = tested on: ATS189; experiment: as above; conditions: P. falciparum in erythrocytes, SYBR Green DNA, 72 h; series mostly up to 28.7 µM
Method in brief: as §1

[21] = tested on: ATS95; experiment: as above; conditions: P. falciparum in erythrocytes, SYBR Green DNA, 72 h; series mostly up to 28.7 µM
Method in brief: as §1

[22] = tested on: C2A; experiment: as above; conditions: P. falciparum in erythrocytes, SYBR Green DNA, 72 h; series mostly up to 28.7 µM
Method in brief: as §1

[23] = tested on: CP185; experiment: as above; conditions: P. falciparum in erythrocytes, SYBR Green DNA, 72 h; series mostly up to 28.7 µM
Method in brief: as §1

[24] = tested on: CP191; experiment: as above; conditions: P. falciparum in erythrocytes, SYBR Green DNA, 72 h; series mostly up to 28.7 µM
Method in brief: as §1

[25] = tested on: CP192; experiment: as above; conditions: P. falciparum in erythrocytes, SYBR Green DNA, 72 h; series mostly up to 28.7 µM
Method in brief: as §1

[26] = tested on: CP194; experiment: as above; conditions: P. falciparum in erythrocytes, SYBR Green DNA, 72 h; series mostly up to 28.7 µM
Method in brief: as §1

[27] = tested on: CP201; experiment: as above; conditions: P. falciparum in erythrocytes, SYBR Green DNA, 72 h; series mostly up to 28.7 µM
Method in brief: as §1

[28] = tested on: CP203; experiment: as above; conditions: P. falciparum in erythrocytes, SYBR Green DNA, 72 h; series mostly up to 28.7 µM
Method in brief: as §1

[29] = tested on: CP211; experiment: as above; conditions: P. falciparum in erythrocytes, SYBR Green DNA, 72 h; series mostly up to 28.7 µM
Method in brief: as §1

[30] = tested on: CP215; experiment: as above; conditions: P. falciparum in erythrocytes, SYBR Green DNA, 72 h; series mostly up to 28.7 µM
Method in brief: as §1

[31] = tested on: CP217; experiment: as above; conditions: P. falciparum in erythrocytes, SYBR Green DNA, 72 h; series mostly up to 28.7 µM
Method in brief: as §1

[32] = tested on: CP237; experiment: as above; conditions: P. falciparum in erythrocytes, SYBR Green DNA, 72 h; series mostly up to 28.7 µM
Method in brief: as §1

[33] = tested on: CP238; experiment: as above; conditions: P. falciparum in erythrocytes, SYBR Green DNA, 72 h; series mostly up to 28.7 µM
Method in brief: as §1

[34] = tested on: CP247; experiment: as above; conditions: P. falciparum in erythrocytes, SYBR Green DNA, 72 h; series mostly up to 28.7 µM
Method in brief: as §1

[35] = tested on: CP250; experiment: as above; conditions: P. falciparum in erythrocytes, SYBR Green DNA, 72 h; series mostly up to 28.7 µM
Method in brief: as §1

[36] = tested on: CP252; experiment: as above; conditions: P. falciparum in erythrocytes, SYBR Green DNA, 72 h; series mostly up to 28.7 µM
Method in brief: as §1

CC(C)(C)NC[C@@H](O)c1ccc(O)c(CO)n1
inactive: Potency [1] > 11.4 µM | activity change, negative = inhibition [2] -2.07% | activity change, negative = inhibition [3] 10.1% [at 2.29 µM] | activity change, negative = inhibition [4] 10.1% | activity, negative = inhibition [5] 19.4% | Potency [6] > 46 µM | Potency [7] > 9.22 µM | Potency [8] | Potency [9] | outcome [10] | Potency [11] | outcome [12] | Potency [13] | outcome [14] | activity, negative = inhibition ([15]; parasite line A) 8.88% | activity, negative = inhibition ([15]; parasite line B) 0.372% | Potency [16] | Potency [17] | Potency [18] | Potency [19] | Potency [20] | Potency [21] | Potency [22] | Potency [23] | Potency [24] | Potency [25] | Potency [26] | Potency [27] | Potency [28] | Potency [29] | Potency [30] | Potency [31] | Potency [32] | Potency [33] | Potency [34] | Potency [35] | Potency [36]
